We go through 29 compounds from PubChem BioAssay (NCI).

Where “and” joins values, the source holds several entries; their conditions need not be identical. Equal values may be shown once. The panel holds about 83,000 compounds, 20% with a hit somewhere; the sample as a whole holds those more often.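 Percent growth is the endpoint: 0 to 100 indicates growth inhibition (40 means 60% inhibition), 0 means no net growth, and negative values indicate cell death.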 A number with no mark means an inactive call. Calls of active or inactive are those of the source. Rule for the calls: active = growth percent below 10; inactive = the rest.

The assay has as its system HL-60(TB) leukemia. The assay can be described thus: NCI-60 one-dose screen, 48 h (100 = growth as untreated, 0 = no growth, -100 = all killed). As to conditions: 10 µM unless noted.
As for `CS(=O)(=O)Nc1cc(-c2ccc3ncnc(N4CCc5cc(F)c(Cl)cc54)c3c2)cnc1Cl`, the growth is 14.3%.

`C=CC(=O)Nc1ccc(C(=O)/C=C/c2ccc(N(C)CCF)cc2)c(O)c1`: the growth was -32.2% (active).

On to `CCCn1c(=O)c2[nH]c(-c3ccc(OCc4nc5ccc(C#N)cc5[nH]4)cc3)nc2n(CCC)c1=O`, for which the growth is 95.4%.

As for `CN(C)c1nc(NCCNS(=O)(=O)c2ccc(C(=O)/C=C/c3ccccc3)cc2)nc(N2CCOCC2)n1`, the growth is 33%.

Take `C=C1CCC2C3(C)COC(c4ccc(F)cc4)OC3CCC2(C)C1C/C=C1/C(=O)OCC1O` (centres undefined): the growth was 0.0909% (active).

Regarding `Cc1cc(C2(c3cc(C)c(OCC(O)CNc4c(C)n(C)n(-c5ccccc5)c4=O)cc3C(C)C)OC(=O)c3ccccc32)c(C(C)C)cc1OCC(O)CNc1c(C)n(C)n(-c2ccccc2)c1=O` (centres undefined), the growth was 0.434% (active).

As to `O=C(N1c2ccccc2Sc2ccccc21)n1ccc2cccnc21`, the growth is 25.2%.

As to `COc1ccc(-c2cc(C(=O)N=Nc3c(O)[nH]c4ccc(Br)cc34)c3ccccc3n2)cc1`, the growth was 21.1%.

Turning to `Cc1ccc(C(=O)Nc2cc(-n3ccnc3C)cc(C(F)(F)F)c2)cc1C#Cc1cnc2cccnn12`, the growth was -28.8% (active).

For the compound `Cc1cc2nc3c4ccccc4n(CCNCCN(C)C)c3nc2cc1C`, the growth was -0.721% (active).

Turning to `COc1ccc(-c2nc3cc(C)ccc3n2CC(=O)N=Nc2c(O)[nH]c3ccc(OC)cc23)cc1`, the growth was -62.1% (active).

For the compound `N/C(=N\c1nc2ccccc2s1)NC(=O)NCCCCCCO`, the growth is 45.8%.

`CC1=C(c2cc(-c3ccc(Cl)cc3)c(C#N)c(N)n2)C(c2ccccc2)NC(=S)N1` (centres undefined): the growth is 5.3% (active).

For the compound `CSc1ccc(OCc2nc3ccccc3n2-c2cccc(NS(C)(=O)=O)c2)cc1`, the growth is 115% and 105%.

With `CCOC(=O)C1=C(N)N(c2ccc(C)cc2)C2=C(C(=O)CC(C)(C)C2)C1c1ccccc1Br` (centres undefined), the growth is -11.2% (active).

Take `O=C(c1ccc(O)cc1)C1[C@H](c2ccc(Br)cc2)[C@@H](c2ccccc2)NC12C(=O)Nc1ccccc12` (some centres undefined): the growth is 50.5%.

For `COc1c(F)ccc(C(=O)Nc2ccc3nc(NC(=O)C4CCCN(S(=O)(=O)c5ccc(C#N)cc5)C4)sc3c2)c1F` (centres undefined), the growth is 115%.

For the compound `COc1ccc(CN2[C@H](C(=O)NCCCCCCC(=O)NO)Cc3c([nH]c4ccccc34)[C@H]2C2CC2)cc1`, the growth was 3.44% (active).

On to `CCCSc1nc(NC2CC2)c(C#N)c(-c2ccc(OC)cc2)n1`, for which the growth was 81%.

For the compound `O=C(CSc1nnc(-c2ccc(-c3nc4ccccc4[nH]3)cc2)o1)Nc1ccc(Br)cc1`, the growth is 43.1%.

With `COc1cc2nc(SCc3ccccc3)n(-c3ccc(Cl)cc3)c(=O)c2cc1OC`, the growth was 34.8%.

As for `O=c1oc2ccccc2cc1-c1csc(N=Nc2c(O)[nH]c3ccc(Cl)cc23)n1`, the growth is 99.1%.

With `O=S(=O)(c1nc(-c2ccc(Br)cc2)oc1-c1ccc(Cl)cc1)N1CCCC(O)C1` (centres undefined), the growth is 31.4%.

Take `O=C(N/N=C/c1ccc(Br)o1)c1[nH]c2ccc(Br)cc2c1-c1ccccc1`: the growth is -48.7% (active).

As to `N#Cc1c(-c2cccc(O)c2O)cc(-c2ccc3ccccc3c2)[nH]c1=O`, the growth was 56.6%.

In the case of `O=C(CNc1nc(-c2ccccc2)cs1)Nc1ccccc1`, the growth is -30.5% (active).

In the case of `Nc1nc2c(F)c(F)c(F)c(F)c2s1`, the growth was 110%.

`NCCCCn1c(SCCc2c[nH]c3ccccc23)nnc1-c1ccc2ccccc2n1`: the growth is -64.6% (active).

As for `C=CC(=O)Nc1ccc(C(=O)/C=C/c2ccc(N(C)C)cc2)c(O)c1`, the growth is 1.03% (active).
